# Assay results published in PubChem BioAssay (NCI).
# About 83,000 compounds went through this panel and 20% of them were active in at least one assay; those are over-represented in the sample as a whole.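 Plates (96-well) were seeded with cells, treated with compound at one concentration, and incubated for 48 hours before percent growth was determined.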 Values without a mark were called inactive. Activity calls are given as the source filed them. Rule for the calls: active = growth percent below 10; inactive = the rest.
# Tests used:
# Assay in all cases: NCI-60 one-dose screen, 48 h (100 = growth as untreated, 0 = no growth, -100 = all killed)
# Details in all cases: 10 µM unless noted
# [1] = test system: NCI-H226 lung
# [2] = test system: NCI-H322M lung
# [3] = test system: HOP-62 NSCLC
# [4] = test system: NCI-H460 lung
# [5] = test system: HOP-92 NSCLC
# [6] = test system: NCI-H522 lung
# [7] = test system: A549/ATCC NSCLC
# [8] = test system: 786-0 renal
# [9] = test system: COLO 205 colon
# [10] = test system: DU-145 prostate
# [11] = test system: K-562 leukemia
# [12] = test system: MALME-3M melanoma
# [13] = test system: MDA-MB-231 breast
# [14] = test system: RXF 393 renal
# [15] = test system: SF-268 CNS
# [16] = test system: SF-295 CNS
# [17] = test system: SF-539 CNS
# [18] = test system: UACC-257 melanoma
# [19] = test system: M14 melanoma
SMILES,growth [1],growth [2],growth [3],growth [4],growth [5],growth [6],growth [7],growth [8],growth [9],growth [10],growth [11],growth [12],growth [13],growth [14],growth [15],growth [16],growth [17],growth [18],growth [19]
Cn1c(NCCc2ccc(O)c(O)c2)nc2c1c(=O)n(Cc1ccc(Cl)c(Cl)c1)c(=O)n2C,73.7%,82.1%,104%,88.2%,45.3%,-28.7% (active),80.3%,83%,57.4%,74.5%,79.6%,75.7%,69.5%,72%,64.8%,97.3%,75.6%,84.6%,85.6%
COc1cccc2c1C(=O)c1c(O)c3c(c(O)c1C2=O)C[C@](O)(C(=O)CO)C[C@H]3O[C@@H]1C[C@@H](NC(=O)CCCCCN(C)C2(c3ccc(F)cc3)CC3CCC2C3)[C@H](O)[C@@H](C)O1 (some centres undefined),59.3%,53.7%,46.9%,-84.2% (active),51.6%,-83.1% (active),19.7%,-92.7% (active),-63.7% (active),-42.2% (active),,-70.9% (active),-77.1% (active),31.6%,36.1%,-87.9% (active),-82.9% (active),96.4%,-41.3% (active)
CSc1nc(NCCO)c(C#N)c(-c2cccc([N+](=O)[O-])c2)n1,93.1%,102%,91.6%,101%,79.4%,92.3%,105%,100%,116%,108%,90.8%,111%,86.5%,104%,95.6%,98.3%,96.7%,115%,104%
N#Cc1c(-c2ccc(Cl)cc2)nc(N/N=C/c2cccc(Br)c2)nc1N1CCOCC1,92.3%,,90.9%,87%,71.2%,91.1%,80.4%,61.8%,44%,59.3%,12.6%,133%,103%,56.2%,89.2%,91.5%,78.8%,71.6%,62.4%
CC(C)(O)c1cn(CCCCN2C(=O)C(=O)c3ccccc32)nn1,94.8%,108%,94.8%,102%,102%,87.4%,99.7%,98.3%,112%,113%,94.3%,105%,99.7%,104%,99.7%,102%,96.4%,103%,97.7%
Oc1cccc(-c2nc(N3CCOCC3)c3c4c(sc3n2)CCCC4)c1,61.1%,56%,62%,44.1%,11.2%,42.2%,51.7%,96.7%,103%,37.8%,69.1%,49%,43.2%,16.3%,36.8%,75.6%,50.6%,69.7%,60.7%
CCCCn1cnc2c(Sc3c([N+](=O)[O-])ncn3C)nc(N)nc21,96%,105%,94.7%,106%,76.2%,97.3%,88.2%,104%,100%,99.6%,,93.9%,97.9%,102%,102%,,105%,84.1%,102%
O=C(COc1cccc(/C=C2\CSc3ccccc3C2=O)c1)Nc1nccs1,104%,98.7%,88.1%,91.5%,-52% (active),-60.3% (active),95.1%,101%,113%,106%,-58.1% (active),16.9%,80.6%,71%,43.5%,115%,75.3%,86%,39.1%
COc1ccc2[nH]cc(-c3noc(C(=O)c4cn(C)c5ccc(F)cc45)n3)c2c1,83.5%,96.1%,100%,95.6%,84.9%,92.8%,105%,103%,96%,103%,101%,95.5%,90.1%,116%,95.3%,98.8%,95.8%,97.5%,98.6%
CC(=O)O[C@H]1[C@@H]2OC(=O)C(CSc3ccccc3)[C@@H]2C[C@H]2O[C@]2(C)CC/C=C(\C)CCC[C@@H]1C (some centres undefined),,38%,101%,42.3%,-22.4% (active),-87.2% (active),21.2%,61.4%,29.7%,1.69% (active),63.1%,87.2%,14.9%,-53.3% (active),44.7%,49.3%,57%,15.8%,51.7%
O=C1c2ccccc2C(=O)c2c1ccc1[nH]c(-c3cccs3)nc21,91.9%,60.9%,102%,73.7%,80.8%,78.9%,66.7%,99.9%,103%,88.9%,80.7%,81.9%,70.9%,81%,87.6%,120%,77.5%,87.5%,106%
CCNc1ncnc2c1cnn2C1CCCO1 (centres undefined),94.2%,109%,99.4%,105%,60.9%,111%,95.4%,109%,105%,120%,,110%,110%,105%,96.9%,101%,105%,99.6%,104%
O=C(Cc1ccccc1Nc1c(Cl)cccc1Cl)NN1C(=O)/C(=C/c2ccc(Br)cc2)SC1=S,95.6%,98.7%,104%,104%,103%,93.9%,99.5%,98.9%,105%,109%,100%,100%,103%,111%,96.8%,101%,93.6%,103%,103%
O=C(N(c1ccccc1)c1ccccc1)n1ccc2nc(Cl)nc(Cl)c21,53.9%,67.9%,45.5%,36.1%,52.3%,24.9%,56.2%,80.1%,77.7%,33.8%,42.8%,58.6%,71.4%,32.7%,66.3%,74.1%,68%,70.2%,69.9%
COc1cccc(-c2nc3sccn3c2-c2ccnc(NCCNS(=O)(=O)c3ccc(F)cc3)c2)c1,24%,58.6%,43.7%,21.4%,,32.3%,22.7%,41.6%,23.4%,26.3%,13.4%,42.7%,55.6%,42.2%,34.7%,14.5%,55.5%,40%,23.9%
COc1cc2nc(N3CCCC3)nc(NCc3ccccc3)c2cc1OC,90%,79.7%,86.8%,79.2%,61.4%,73.1%,76%,78.6%,-20.7% (active),80.9%,1.41% (active),41.2%,68.9%,35.7%,87.6%,71.1%,52.4%,-46.6% (active),-71.2% (active)
CCCCCC(=O)Oc1ccc(/C(=C(\C)c2ccc(OC)cc2)c2ccc(OCCN3CCCCC3)cc2)cc1,98.7%,78.2%,63.1%,51.6%,81.7%,74.6%,53.2%,46.8%,-32.6% (active),79.8%,,64.3%,66.1%,70.2%,71.1%,38.9%,40.8%,8.72% (active),-39.2% (active)
CN1CCN(c2ccc(Nc3c4ccccc4nc4ccccc34)cc2)CC1,107%,120%,110%,104%,178%,99.7%,98.2%,102%,114%,111%,105%,103%,105%,110%,107%,,99.6%,103%,113%
Cc1cc(C)nc(SC2=C(Nc3cccc(Cl)c3C)C(=O)N(Cc3ccccc3)C2=O)n1,69.2% [30 µM],63.5% [30 µM],73% [30 µM],44% [30 µM],14.4% [30 µM],51.3% [30 µM],27.3% [30 µM],61.8% [30 µM],70.3% [30 µM],70.7% [30 µM],45.4% [30 µM],58% [30 µM],51.6% [30 µM],43.3% [30 µM],72% [30 µM],-5.72% [30 µM] (active),50.5% [30 µM],72.3% [30 µM],63.1% [30 µM]
C=CC(COC(c1ccccc1)(c1ccccc1)c1ccccc1)N(CC)CC (centres undefined),56.2%,87%,61.8%,58.1%,75.7%,54.9%,63.1%,77.6%,0.413% (active),69.9%,14.4%,61.9%,37%,-5.47% (active),81.9%,64.1%,62.6%,6.09% (active),9.54% (active)
O=[N+]([O-])c1ccc2c(c1)Cc1cc(F)ccc1-2,99.4%,95.6%,106%,106%,80.2%,104%,88.5%,95.4%,107%,114%,,109%,112%,103%,111%,96.5%,109%,87.1%,110%
COc1cc2nc(N3CCCC3)nc(NCC3CCCCC3)c2cc1OC,80.1%,50.1%,74.7%,-45% (active),-16.9% (active),-57.2% (active),6.9% (active),-82.5% (active),-86.2% (active),36.2%,-9.67% (active),-87.8% (active),-39.9% (active),-84% (active),74.4%,-70.9% (active),-84.2% (active),-82.8% (active),-79.3% (active)
COc1ccc(/C=C/c2nc3ccccc3nc2/C=C/c2ccc(OC)cc2)cc1,90.2%,103%,104%,100%,92.3%,94%,93.9%,88.8%,97.4%,105%,101%,109%,111%,80.3%,99.5%,102%,89.8%,106%,93%
O=C(COc1cccc(/C=C2\COc3ccc(Cl)cc3C2=O)c1)c1ccc(Cl)cc1,88.1%,98.2%,73.7%,102%,66.3%,87.1%,100%,98%,116%,124%,13.1%,77.5%,67.8%,,94.4%,120%,87%,104%,82.4%
COC(=O)[C@]12CCC(C)(C)C[C@H]1[C@H]1C(=O)C[C@@H]3[C@@]4(C)c5c([nH]c6ccccc6c5=O)C(C)(C)[C@@H]4CC[C@@]3(C)[C@]1(C)CC2,65.7%,90.4%,85.5%,66.8%,85.8%,45.1%,34.8%,86.3%,77.5%,86.5%,18.9%,88.1%,86.4%,65.7%,82%,35.6%,92.1%,57.4%,29%
COc1cccc(/C=N/NC(=O)c2ccccc2Nc2ccnc(C(F)(F)F)c2)c1O,-20.2% (active),17.4%,-6.28% (active),-6.96% (active),29.4%,18.6%,14.3%,-2.01% (active),2.9% (active),22.8%,33.7%,1.24% (active),42.6%,21%,18.9%,18.6%,0.849% (active),8.18% (active),-30.1% (active)
CC(C)c1c(C(=O)c2ccccc2)c(-c2ccccc2)c(-c2ccc(F)cc2)n1CC[C@@H](O)C[C@@H](O)CC(=O)O,62.2%,58.6%,90.1%,87.5%,,25.9%,100%,77.5%,55.3%,105%,71.3%,85.2%,,36.6%,34.7%,30.7%,80%,83.8%,63.8%
C=C1c2nc3ccccc3n2C=C(c2ccc(Cl)cc2)N1Cc1ccc(OC)cc1,80.8%,101%,118%,81.3%,77.4%,57.3%,84.5%,94%,71.1%,103%,59.2%,99.3%,90.1%,77.5%,96.1%,94.9%,105%,90%,81.1%
